Assay outcomes (PubChem)
Nrf2 inh: inhibitors of Nrf2 signaling. Potency, µM (titrated, usually from 46 µM), hits mostly inhibitors. A549 ARE-Fluc reporter, luciferase luminescence, 18-24 h. AID 504444. actives 2.1% (n = 360,000); also: nearly all actives have a fitted effect of over 60% in size
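Two sequential reads on A549 ARE_Fluc cells exposed to compound for 18-24 h: a CellTiter-Fluor fluorescence read for viability, then a luciferase luminescence read for Nrf2/ARE activity.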
Mito fusion yeast: mitochondrial division inhibition or fusion activation; S. cerevisiae fusion-defective mutant growth rescue, CellTiterGlo 48 h; Potency, µM (series often up to 46.1 µM), most hits filed as activators; actives 0.23% (n = 320,000); AID 485298; also: nearly all actives have a fitted effect of over 45% in size
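Growth-rescue viability read-out: after 48 h at the non-permissive 37C in glycerol/ethanol YPEG, yeast mitochondrial fusion mutants are measured by CellTiterGlo luminescence; compounds (23 nl pinned per well) restoring growth score as division inhibitors or fusion activators.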
rTrxR1 inhibitor: rat TrxR1 inhibition | recombinant rTrxR1, NADPH fluorescence consumption, selenite substrate | Potency, µM (doses to about 114 µM), hits mostly inhibitors | actives 1% (n = 390,000) | AID 588453; also: nearly all actives have a fitted effect of over 65% in size
Target sequence (O89049 whole entry, looked up): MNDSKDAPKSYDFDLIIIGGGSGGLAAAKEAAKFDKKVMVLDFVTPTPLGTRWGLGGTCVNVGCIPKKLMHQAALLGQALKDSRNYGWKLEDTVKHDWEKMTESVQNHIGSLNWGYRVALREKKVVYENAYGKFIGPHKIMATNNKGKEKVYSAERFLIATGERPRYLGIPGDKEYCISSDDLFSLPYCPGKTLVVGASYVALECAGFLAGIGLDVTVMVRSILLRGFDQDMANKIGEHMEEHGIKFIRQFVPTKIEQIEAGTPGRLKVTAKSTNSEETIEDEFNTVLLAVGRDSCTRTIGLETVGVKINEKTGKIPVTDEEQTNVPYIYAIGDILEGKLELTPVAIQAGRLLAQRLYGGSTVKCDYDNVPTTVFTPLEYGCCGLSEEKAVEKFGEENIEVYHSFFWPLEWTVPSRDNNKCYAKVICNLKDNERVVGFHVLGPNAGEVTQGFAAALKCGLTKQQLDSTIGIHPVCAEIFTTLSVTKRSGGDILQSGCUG
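Rat TrxR1 (90 nM in the dispensed reagent) was pre-reduced with 400 uM NADPH for 5 min at room temperature, then incubated with compound for 15 min. After 400 uM selenite was added, NADPH fluorescence (Ex 340/Em 450 nm) was followed for 8 min.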
TrxR1 substrate: substrates of rat thioredoxin reductase 1; purified TrxR1 substrate turnover, NADPH consumption readout; O89049; Potency, µM (doses to about 114 µM); actives 0.01% (n = 390,000); also: nearly all actives have a fitted effect of over 50% in size
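Rat TrxR1, dispensed at 90 nM, was prereduced with 400 uM NADPH (final) for 5 min at ~22 deg C, then incubated with compound 15 min before 400 uM selenite. A first-read NADPH fluorescence drop versus no-compound background flagged substrates.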
A549 tox-1: A549 cytotoxicity, counter-screen for Nrf2 inhibitors. A549 ARE-Fluc cells, CellTiter-Fluor viability, 18-24 h. Potency, µM (highest dose often 46 µM), most hits filed as inhibitors. actives 0.16% (n = 390,000). AID 504648
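Cytotoxicity counterscreen: CellTiter-Fluor fluorescence was measured in A549 ARE_Fluc cells after 18-24 h of compound exposure in a concentration series. The subsequent BugLite luminescent read reports ARE-luciferase activity.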
mIDH1 inhibitor: blocks human mutant IDH1 R132H enzyme. O75874. IDH1-R132H enzyme, NADPH consumption, diaphorase/resazurin fluorescence. Potency, µM (titrated, usually from 76.6 µM), actives largely listed as inhibitors. actives 0.093% (n = 390,000). AID 602179; also: nearly all actives have a fitted effect of over 65% in size
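IDH1-R132H (0.5 ug/mL dispensed) in pH 7.5 Tris buffer was preincubated 30 min with compound, then given a substrate mix of 0.016 mM NADPH and 2 mM alpha-KG for 80 min at room temperature; remaining NADPH was read by diaphorase/resazurin fluorescence.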
FLuc enzyme inh: counter-screen for Nrf2 inhibitors: firefly luciferase enzyme inhibition; shares compounds with Nrf2 inh; purified firefly luciferase, luminescence inhibition; Potency, µM (series often up to 57.5 µM), usual class: inhibitors; actives 4% (n = 1,400); AID 720522; also: nearly all actives have a fitted effect of over 65% in size
A549 tox-2: A549 cytotoxicity, Nrf2 inhibitor counterscreen. shares compounds with Nrf2 inh. A549 ARE-Fluc cells, cytotoxicity counterscreen. Potency, µM (highest dose often 46.1 µM), actives largely listed as inhibitors. actives 2% (n = 1,400). AID 720523;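 also: cells exposed to compounds for 18 to 24 hours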
Nrf2 ARE inh: reduces Nrf2 ARE reporter signal in A549 cells. Potency, µM (titrated, usually from 46.1 µM), usual class: inhibitors. shares compounds with Nrf2 inh. A549 ARE-firefly luciferase reporter, luminescence. actives 74% (n = 1,400). AID 720524; also: nearly all actives have a fitted effect of over 65% in size
Hits are given with their value; 0 = inactive; ? = inconclusive; - = no result shown; ! = repeats disagree; [ ] = remark or other dose. A selection: hits, their analogues and other compounds. The true share with any hit is near 3.1%. Calls follow the shape of the dose curve; as a rule, active = well fitted curve in the direction sought with a large enough effect; inconclusive = small, poorly fitted or top-dose-only effect, or another doubt; inactive = no such curve, though single readings can be large; an effect the other way counts as inactive or inconclusive.

SMILES	Nrf2 inh	Mito fusion yeast	rTrxR1 inhibitor	TrxR1 substrate	A549 tox-1	mIDH1 inhibitor	others
CCCCn1c(O)c(C(CC)=Nc2ccc(OC)cc2OC)c(=O)[nH]c1=O	?	0	0	0	0	0
Cc1ccccc1-n1c(O)c(C(c2ccncc2)c2c(O)n(-c3ccccc3C)c(=O)[nH]c2=O)c(=O)[nH]c1=O	0	0	14µM	0	0	0
CC(=O)NCC(N)C(=O)c1ccc(C)cc1 (configuration not stated)	-	-	0	0	-	-
NC(=O)c1cc(N2CC2)c([N+](=O)[O-])cc1[N+](=O)[O-]	13µM	0	0	0	?	0
CC[C@@]1(O)C(=O)OCc2c1cc1n(c2=O)Cc2cc3ccccc3nc2-1	2.1µM	13µM!	0	0	0	-	FLuc enzyme inh=0;A549 tox-2=?;Nrf2 ARE inh=0.46µM
C=CCN1C(=O)NC(=O)/C(=C\c2ccc(-c3ccccc3[N+](=O)[O-])o2)C1=O	0	0	0	0	0	0
CCCOC1CCCN(C(=O)CCc2nnc(Cc3cccc(C)c3)o2)C1 (configuration not stated)	?	0	0	0	0	0
CCN(CC)S(=O)(=O)c1ccc(NN=C(C#N)C#N)cc1	0	0	?	0	?	0
CN(C)c1ccc(C(=O)N/N=C/C23CC[C@@H](O)CC2(O)CC[C@@H]2[C@@H]3CCC3(C)C(C4=CC(=O)OC4)CCC23O)cc1 (some centres not stated)	5.8µM	0	0	0	?	0	FLuc enzyme inh=0;A549 tox-2=?;Nrf2 ARE inh=3.7µM
N#CC(C#N)=Cc1ccc(N2CCOCC2)cc1	0	0	71µM	0	0	0
Oc1ccccc1-[n+]1c(-c2ccccc2)cc(-c2ccccc2)c(O)c1-c1ccccc1	0	11µM	0	0	0	0
COc1ccc(NC(=O)CSc2nc(-c3ccco3)cc(C(F)(F)F)n2)cc1OC	1.6µM	-	0	0	0	0	FLuc enzyme inh=0;A549 tox-2=0;Nrf2 ARE inh=2.3µM
CN(Cc1ccccc1)C(=O)c1cccc(NC(=O)Cc2ccc([N+](=O)[O-])cc2)c1	?	-	0	0	0	0
CCOP(=O)(CCP(=O)(OCC)OCC)OCC.C[CH2][Sn]([Cl])([Cl])[CH2]C	?	-	0	0	16µM	0
CC12CC[C@H]3[C@@H](CCC4(O)C[C@H](O)CCC34/C=N/NC(=O)c3ccccc3F)C1(O)CCC2C1=CC(=O)OC1 (some centres not stated)	9.2µM	0	0	0	0	0	FLuc enzyme inh=0;A549 tox-2=?;Nrf2 ARE inh=12µM
CCC1(O)C(=O)OCc2c1cc1n(c2=O)Cc2cc3cc(O)ccc3nc2-1 (configuration not stated)	2.3µM	-	0	0	0	0	FLuc enzyme inh=0;A549 tox-2=0;Nrf2 ARE inh=0.41µM
C=CCOC(Cn1ccnc1)c1ccc(Cl)cc1Cl (configuration not stated)	0	25µM	0	0	0	0
NC(=S)c1cn(C2OC(CO)C(O)C2O)c2ncnc(N)c12 (configuration not stated)	?	0	0	0	?	0
CC(=O)NCC(N)C(=O)c1ccc(Cl)c(Cl)c1 (configuration not stated)	-	-	0	0	-	-
Cc1cccc(-n2nc(C)c(C(=O)N3CCN(c4ccccc4)CC3)c2-n2cccc2)c1	?	-	0	0	0	0
CC(Cc1ccccc1)NC(N)=O (configuration not stated)	0	0	0	0	0	0
CCN(CC)c1ccc(/C=C2\C(=O)NC(=O)N(CC3CCCO3)C2=O)cc1 (configuration not stated)	0	0	?	0	0	0
CN(C)c1ccc(/C=C2/C(=O)NC(=O)N(Cc3ccco3)C2=O)cc1	0	0	50µM	0	0	0
COc1ccc(-n2c(/C=C\c3ccccc3F)nc3ccccc3c2=O)cc1OC	-	-	0	0	0	0
CN1CC=C(c2c[nH]c3ccccc23)CC1	1.8µM	0	0	0	?	0	FLuc enzyme inh=0;A549 tox-2=0;Nrf2 ARE inh=16µM
SMILES	Nrf2 inh	Mito fusion yeast	rTrxR1 inhibitor	TrxR1 substrate	A549 tox-1	mIDH1 inhibitor	others
COc1cc(/C=C/[N+](=O)[O-])ccc1O	?	0	3.2µM	0	?	0
CCN(CC)c1ccc(/C=C/[N+](=O)[O-])cc1	0	0	?	0	0	0
COC12C(COC(N)=O)C3=C(C(=O)C(C)=C(N)C3=O)N1CC1C2N1C (configuration not stated)	0	0	?	0	0	0
Nc1ncnc2c1ccn2[C@@H]1O[C@H](CO)[C@@H](O)[C@H]1O	3.7µM	-	0	0	?	0	FLuc enzyme inh=0;A549 tox-2=?;Nrf2 ARE inh=0.65µM
Cc1ccc(S(=O)(=O)Nc2ccc3ncccc3c2[N+](=O)[O-])cc1	?	-	0[11.4 µM]	0[11.4 µM]	0	0
COC(COC(N)=O)C1=C(N2CC2)C(=O)C(C)=C(N2CC2)C1=O (configuration not stated)	2.1µM	-	?	0	10µM	0	FLuc enzyme inh=0;A549 tox-2=0;Nrf2 ARE inh=0.058µM
CCCNS(=O)(=O)c1ccc(OCC(=O)N2CCN(Cc3ccc4c(c3)OCO4)CC2)c(C)c1	12µM	0	0	0	0	0
CCOP(=O)(OCC)OCC	0	0	0	0	0	0
Cc1cc(C)c2c(ccc3cccc[n+]32)c1	1.3µM	-	0	0	?	0
COC(=O)c1ccc(N2CCN(C)CC2)c([N+](=O)[O-])c1	0	0	0	0	0	0
Cc1nn(Cc2ccc(Cl)cc2Cl)c(Cl)c1C(=O)O	0	0	0	0	0	0
Cc1cc(C=C(C#N)C#N)ccc1N1CCCC1	0	0	0	0	0	0
CC12CC[C@H]3[C@@H](CCC4(O)C[C@H](O)CCC34/C=N/NC(=O)c3ccc(O)cc3)C1(O)CCC2C1=CC(=O)OC1 (some centres not stated)	0	0	0	0	0	0
O=C1NC(=O)N(Cc2ccco2)C(=O)/C1=C\c1cccn1CCOc1ccc(Cl)cc1	0	0	22µM	0	0	0
CCCN1CCCC(c2cccc(O)c2)C1 (configuration not stated)	-	-	0	-	-	-
